Bioassay records: PubChem BioAssay, several laboratories
A selection: hits, their analogues and other compounds. The true share with any hit is near 4.1%.
aSyn 5UTR inh = MLPCN primary screen, SNCA 5' untranslated region | AID 1813, 2009 | alpha-synuclein 5'UTR reporter, inhibitor activity | hit rate 0.82% among 300,000 | inhibition, % (tested at 7.5 µM); in the data active = inhibition above about 60%;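 note: H4 neuroglioblastoma cells stably carrying SNCA 5'UTR luciferase fusion; 0% = DMSO wells and 100% = positive control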
Gli-Sufu block = Gli-Sufu pathway antagonists, primary screen, luciferase luminescence, Sufu-KO-LIGHT cells, uHTS | hit rate 0.74% among 340,000 | Sufu-KO-LIGHT fibroblasts, Gli luciferase reporter luminescence | inhibition, % at 5 µM;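 active = inhibition above about 55%, limit read from the data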;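 note: 0% = DMSO-treated cells and 100% = wells with medium but no cells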
Jurkat NFkB inh = inhibitors of induced NF-kB luciferase reporter, primary screen, TCR NF-kB activation inhibitor project, cell-based, luminescence, uHTS. Jurkat, PMA/ionomycin-induced NF-kB luciferase reporter. inhibition, % at 4 µM. hit rate 0.53% among 330,000. AID 435003, 2010; in the data active = inhibition above about 50%
697 NFkB inh = inhibitors of PMA/ionomycin-induced NF-kB reporter, 697 cells, primary screen, B-cell NF-kB inhibitor project, cell-based, luminescence, uHTS; hit rate 0.33% among 330,000; 697 B-cell NF-kB luciferase reporter, 16 h; inhibition, % at 4 µM; in the data active = inhibition above about 35%
KLF5 inhibitor = KLF5 expression inhibitors, primary screen, DLD-1 cells, luminescence | hit rate 0.23% among 290,000 | DLD-1 KLF5 promoter-luciferase reporter | inhibition, % at 5 µM;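 active = inhibition above a per-plate limit of that plate's mean compound inhibition plus 3 SD, cut at about 60% in these data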;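 note: 0% = DMSO wells and 100% = LY294002 at 200 µM; higher means less KLF5 promoter-driven luciferase light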
Mdm2-MdmX inh = inhibitors of human Mdm2-MdmX association, primary screen, cell-based, luminescence, split luciferase, SaOS-2, uHTS; Protein Mdm4 (Homo sapiens) + E3 ubiquitin-protein ligase Mdm2 (Homo sapiens), …; SaOS-2 split-luciferase Mdm2/MdmX complementation; inhibition, % at 8 µM; hit rate 3% among 330,000;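 active = inhibition of at least 50% at 8 µM in the primary screen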
Target sequence (O15151 whole entry, looked up): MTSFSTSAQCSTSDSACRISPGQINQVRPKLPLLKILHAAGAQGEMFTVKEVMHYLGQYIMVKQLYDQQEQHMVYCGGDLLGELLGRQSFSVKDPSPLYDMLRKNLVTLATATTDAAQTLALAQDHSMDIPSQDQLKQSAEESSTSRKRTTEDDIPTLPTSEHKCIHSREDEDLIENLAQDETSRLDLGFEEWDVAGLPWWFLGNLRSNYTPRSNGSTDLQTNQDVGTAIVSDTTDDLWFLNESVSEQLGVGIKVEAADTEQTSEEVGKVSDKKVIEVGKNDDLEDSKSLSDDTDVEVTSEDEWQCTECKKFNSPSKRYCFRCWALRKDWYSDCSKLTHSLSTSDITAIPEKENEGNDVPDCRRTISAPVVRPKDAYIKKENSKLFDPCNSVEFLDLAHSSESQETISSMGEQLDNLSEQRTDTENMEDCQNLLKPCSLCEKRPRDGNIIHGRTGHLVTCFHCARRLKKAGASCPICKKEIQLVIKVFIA
Target sequence (Q00987 whole entry, looked up): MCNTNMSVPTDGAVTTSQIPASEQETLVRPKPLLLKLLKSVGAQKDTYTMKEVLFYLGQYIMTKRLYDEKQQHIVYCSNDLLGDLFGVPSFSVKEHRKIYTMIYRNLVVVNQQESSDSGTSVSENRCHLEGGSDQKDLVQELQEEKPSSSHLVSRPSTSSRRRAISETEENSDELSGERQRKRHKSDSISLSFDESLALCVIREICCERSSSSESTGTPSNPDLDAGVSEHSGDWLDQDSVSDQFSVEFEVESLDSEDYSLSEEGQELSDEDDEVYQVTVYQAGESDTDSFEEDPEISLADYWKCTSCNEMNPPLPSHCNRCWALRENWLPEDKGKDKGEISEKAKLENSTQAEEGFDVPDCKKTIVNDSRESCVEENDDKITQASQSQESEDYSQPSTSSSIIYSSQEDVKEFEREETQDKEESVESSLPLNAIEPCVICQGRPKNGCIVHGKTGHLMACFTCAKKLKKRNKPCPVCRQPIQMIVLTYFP
Mdm2 MdmX conf = Mdm2-MdmX complex disruptors, retested hits, confirmation, luminescence, single concentration. shares compounds with Mdm2-MdmX inh. Mdm2-MdmX binding, luminescent assay. inhibition, % at 8 µM. hit rate 55% among 10,000; in the data active = inhibition above about 40%
Full FLuc ctr = full-length luciferase signal inhibition, confirmation, counter-screen for Mdm2/MdmX interaction inhibitor project, cell-based, single concentration, SaOS-2 | SaOS-2 full-length luciferase counterscreen, luminescence | hit rate 77% among 6,200 | AID 504607, 2011 | shares compounds with Mdm2-MdmX inh | inhibition, % at 8 µM;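 active = mean inhibition at 8 µM reaching about 37%, which flags the compound as non-specific, limit read from the data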;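 note: p53-null SaOS-2 cells with luciferase driven by a doxycycline-inducible promoter; compound on cells about two nights before reading with doxycycline added after day one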
Gli antag conf = Gli-SUFU pathway antagonists, confirmation, single concentration, luciferase luminescence, Sufu-KO-LIGHT cells; Gli luciferase reporter; shares compounds with Gli-Sufu block; AID 602428, 2012; inhibition, % at 5 µM; hit rate 40% among 2,500;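 active = mean inhibition at 5 µM reaching about 45%, limit read from the data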;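 note: plate controls were DMSO-treated cells for no effect and wells lacking cells for full effect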
SufuKO cytotox = cytotoxicity in Sufu-KO-LIGHT cells, confirmation, cytotoxicity control for Gli-SUFU antagonist project, cell-based, ATP luminescence, single concentration. cytotoxicity, % at 5 µM. hit rate 32% among 2,500. AID 651994, 2013. shares compounds with Gli-Sufu block;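 active = mean cytotoxicity at 5 µM above about 25%, limit read from the data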;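 note: cells exposed to compound overnight for roughly 16 to 18 hours; plate controls were DMSO wells with cells for no effect and medium without cells for full effect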
Wnt3a cs = Wnt3a reporter signal inhibition, confirmation, counter-screen for Gli-SUFU antagonist project, Wnt-LIGHT cells, luminescence, single concentration. shares compounds with Gli-Sufu block. Wnt3a-driven luciferase reporter. inhibition, % at 6.25 µM. hit rate 20% among 2,500. AID 651995, 2013;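 active = mean inhibition above about 25%, limit read from the data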
Active calls of the source: *; · = no result given.

SMILES	aSyn 5UTR inh	Gli-Sufu block	Jurkat NFkB inh	697 NFkB inh	KLF5 inhibitor	Mdm2-MdmX inh	Mdm2 MdmX conf	Gli antag conf	SufuKO cytotox	Wnt3a cs	others
CNC[C@H](CC1CCCCC1)NC[C@H](CO)NCCc1cccc(C(F)(F)F)c1	17.0	14.2	29.7	2.4	-24.5	99.2*	96.6*	·	·	·	Full FLuc ctr=58.4*
Cc1ccc(CSCCNC(=O)CSCc2ccc([N+](=O)[O-])cc2)cc1	16.4	54.6	11.7	21.2	11.6	19.8	·	20.6	2.4	10.0
CNC(=O)CS(=O)CC(=O)Nc1cc(OCCOC)c(Cl)cc1Cl (centres undefined)	3.2	3.2	16.3	-5.3	-25.6	12.2	·	·	·	·
Cc1cc(C)n(CCCN2CCC(C(=O)Nc3cccc(-c4cccc(F)c4)c3)CC2)n1	21.9	31.5	22.0	-11.6	-41.8	58.0*	55.6*	·	·	·	Full FLuc ctr=74.2*
Cc1c(C(=O)N/N=C/c2cccnc2)nnn1-c1nonc1N	-28.7	-6.4	-0.1	19.1	-7.5	3.7	·	·	·	·
Cc1cccc(N=c2oc3cc(O)ccc3cc2C(N)=O)c1	-77.5	-27.6	-2.3	-93.4	-99.8	50.4*	-36.6	·	·	·
O=C1CN(c2nc(-c3cccnc3)nc3sc4c(c23)CCCC4)CCN1	-31.4	6.0	-7.9	-23.0	5.0	24.8	·	·	·	·
CCCCN(C(=O)CSCc1ccc(C)cc1)c1c(N)n(CCC)c(=O)[nH]c1=O	12.8	-5.7	2.9	10.0	-29.3	-4.9	·	·	·	·
COc1ccc(NS(=O)(=O)c2cccc(NC(=O)c3ccc(S(=O)(=O)N4CCCCCC4)cc3)c2)cc1	9.4	60.8*	46.8	-5.0	-19.1	53.1*	33.1	63.3*	17.2	28.3*
CCN1CCc2c(sc(NC(=O)c3cc4ccccc4cc3OC)c2C(N)=O)C1	34.0	69.1*	1.6	-110.7	-20.2	100.4*	18.4	20.1	17.7	-47.6
COc1ccc(CCNC(=O)c2cc3c(=O)n4ccccc4nc3n(CC3CCCO3)c2=N)cc1OC (centres undefined)	2.4	10.0	1.6	-42.4	3.0	9.4	·	·	·	·
COCC(C)n1c(C)cc(C(=O)COC(=O)c2cc(=O)[nH]c3ccccc23)c1C (centres undefined)	·	50.7	-7.0	-7.9	·	57.9*	68.1*	69.0*	26.2*	80.8*	Full FLuc ctr=97.1*
Cc1ccc(-c2nc3ncccc3o2)cc1NC(=O)c1ccc2c(c1)OCO2	·	9.9	·	·	·	·	·	·	·	·
C=CCc1cccc(/C=N/NC(=O)CCC(=O)Nc2ccc(F)cc2)c1O	40.8	2.5	24.2	-3.2	3.6	70.7*	63.6*	·	·	·	Full FLuc ctr=17.4
CN(C)c1nc(-c2ccccn2)nnc1-c1ccccc1	79.3*	66.0*	-1.6	-19.8	22.2	75.7*	3.5	65.7*	23.8	72.0*
COc1cccc(Cn2c(NCC(C)C)nc3c2c(=O)n(C)c(=O)n3C)c1	9.2	26.7	-8.7	0.6	-16.9	4.1	·	·	·	·
CC1(C)Cc2c(sc(NC(=O)c3ccc4c(c3)OCCO4)c2C(N)=O)C(C)(C)N1	-9.8	20.2	3.7	10.4	-15.3	25.7	·	·	·	·
O=C(CCn1cccn1)N1CCCC(N2CCN(c3cccc(Cl)c3)CC2)C1 (centres undefined)	-21.0	5.5	-1.4	7.8	-15.0	11.3	·	·	·	·
CCn1cc(CNC(=O)c2ccc(OC3CCN(Cc4ccccn4)CC3)cc2)cn1	11.5	14.1	17.0	-17.3	-24.2	22.5	·	·	·	·
O=C(CSc1ncccc1-c1nc2ccccc2[nH]1)NCc1ccco1	-60.8	57.6*	-8.3	7.8	-0.2	-5.3	·	28.3	27.2*	6.5
O=C(C[C@H]1C/C=C\C[C@H](NC(=O)OCC2c3ccccc3-c3ccccc32)C(=O)O[C@H](c2ccccc2)CNC1=O)N[C@H](CO)Cc1ccccc1	·	62.7*	-12.6	-8.8	·	78.5*	47.0*	53.7*	34.2*	-12.3	Full FLuc ctr=56.2*
O=C(CN(C(=O)c1csnn1)c1ccccc1)NCCc1ccccc1	16.8	16.1	10.3	-1.2	5.1	-24.5	·	·	·	·
Cc1cc[n+](C(C)C(=O)c2ccc(-c3ccccc3)cc2)cc1 (centres undefined)	22.6	81.7*	45.4	15.3	-21.3	31.8	·	74.8*	26.5*	-11.9
CC(Sc1nc(-c2ccco2)nc2c1c(=O)n(C)c(=O)n2C)C(=O)O (centres undefined)	9.4	8.8	1.1	12.6	2.6	12.5	·	·	·	·
CCn1c(=O)c2sccc2n(CC(=O)NCCC2=CCCCC2)c1=O	0.1	-18.7	-4.8	14.7	-24.4	29.4	·	·	·	·
SMILES	aSyn 5UTR inh	Gli-Sufu block	Jurkat NFkB inh	697 NFkB inh	KLF5 inhibitor	Mdm2-MdmX inh	Mdm2 MdmX conf	Gli antag conf	SufuKO cytotox	Wnt3a cs	others
CCN(Cc1ccncc1)C(=O)c1cc(COc2ccc(OC)cc2Cl)on1	-111.0	-61.6	-62.8	-106.5	-91.9	-43.3	·	·	·	·
N#CC1=C(N)N2C(=C(C#N)C1c1ccc(Br)cc1)Nc1ccccc12 (centres undefined)	22.2	58.1*	-2.2	7.5	-21.8	96.4*	95.3*	82.7*	37.0*	66.6*	Full FLuc ctr=53.0*
CCN(CC)c1ccc(CNc2nc3ccccc3n2CCN2CCOCC2)cc1	7.5	51.6	-0.2	-27.3	-43.3	0.9	·	31.1	23.8	-39.3
Cc1nc2ccccc2c2oc(C(=O)N3CCN(c4ccc([N+](=O)[O-])cc4)CC3)cc12	11.3	59.1*	4.8	-12.9	-3.7	85.7*	16.9	29.2	28.1*	-83.5
Cc1ccc(CNC(=O)c2ccc3c(=O)c(O)c(-c4ccc(C)cc4)[nH]c3c2)cc1	93.7*	65.8*	39.1	-13.8	·	58.4*	55.2*	63.0*	11.6	70.1*	Full FLuc ctr=29.0
COc1cc(C(=O)O[C@H]2C/C(C)=C/CC[C@@]3(C)O[C@@H]3[C@H](O)[C@@H]2C(C)C)cc(OC)c1OC	-5.4	7.3	-7.1	-6.7	-24.5	6.8	·	·	·	·
Cc1ccc(NC(=O)NNC(=O)Cn2nc(-c3ccccc3)c(-c3ccccc3)c(C#N)c2=O)cc1	-12.2	-14.8	-10.8	-36.8	0.8	52.9*	57.3*	·	·	·	Full FLuc ctr=92.2*
CCC(/C=C1\Sc2ccc(OC)cc2N1CC)=C\c1sc2ccc(OC)cc2[n+]1CCCS(=O)(=O)[O-]	27.1	70.3*	-6.0	18.2	-2.4	53.9*	24.9	81.7*	40.3*	4.8
